The values below come from PubChem BioAssay (NCATS).

Results filed as inconclusive are left out. Active and inactive are the calls of the source. Unless noted, calls follow the shape of the dose curve; as a rule, active = well fitted curve in the direction sought with a large enough effect; inconclusive = small, poorly fitted or top-dose-only effect, or another doubt; inactive = no such curve, though single readings can be large; an effect the other way counts as inactive or inconclusive.

The target of assay [1] is DNA repair nuclease/redox regulator APEX1 (Homo sapiens) (UniProt P27695). Kind of assay: qHTS Validation Assay for Inhibitors of the Human Apurinic/apyrimidinic Endonuclease 1 (APE1) (AID 1705;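 also: TAMRA fluorescence gain over two minutes as APE1 cuts a quenched THF abasic duplex; series mostly up to about 57 µM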). The procedure, abridged: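 Substrate: 50 nM final fluorophore/quencher THF-abasic duplex. Enzyme preincubated with compounds 15 min, RT. Progress derived from fluorescence difference, third minus first kinetic read.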
On the technique in general: In qHTS, concentration-response curves come from the screen itself.

Assay [2] can be described thus: Counterscreen for APE1 Inhibitors: Fluorescent Dye Displacement Validation Assay (AID 1707). The procedure, abridged:
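Thiazole Orange displacement from dsDNA: 250 nM ThO with 50 nM TAMRA-labelled abasic-site (tetrahydrofuran) duplex in 50 mM Tris-HCl pH7.5, 50mM NaCl, 2 mM MgCl2, 0.01% Tween-20. Loss of endpoint fluorescence (ex 480 nm, em 540 nm) flags DNA binders.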

Assay [3] addresses Endonuclease 4 (Escherichia coli (strain K12)) (UniProt P0A6C1). As to the kind of experiment: Counterscreen for APE1 Inhibitors: qHTS Validation Assay for Inhibitors of Endonuclease IV (AID 1708). The procedure, abridged:
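Cleavage of a quenched abasic-site DNA duplex (50 nM, 5'-TAMRA, 3'-BHQ-2) by 2 nM enzyme is followed as fluorescence increase. Compounds are preincubated with enzyme 15 min at room temperature before substrate addition.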

The nature of assay [4]: qHTS for differential inhibitors of proliferation of Plasmodium falciparum line 7G8 (AID 1815).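 Also: parasite growth measured after three days of incubation.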 Also: potency is read from the fitted curve at half-maximal effect.
Assay [5] can be described thus: qHTS for differential inhibitors of proliferation of Plasmodium falciparum line GB4 (AID 1816).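 Also: parasite growth measured after 72 h incubation.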 Also: potency is read from the fitted curve at half-maximal effect. As to conditions: Potency: Plasmodium falciparum GB4 proliferation inhibition.
A short description of assay [6]: qHTS for differential inhibitors of proliferation of Plasmodium falciparum line 3D7 (AID 1876). Also: potency is read from the fitted curve at half-maximal effect.
The nature of assay [7]: qHTS for differential inhibitors of proliferation of Plasmodium falciparum line D10 (AID 1877).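 Also: parasites grown with compound for 72 h before DNA staining.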 Also: potency is read from the fitted curve at half-maximal effect.
The nature of assay [8]: qHTS for differential inhibitors of proliferation of Plasmodium falciparum line Dd2 (AID 1882). Also: nearly all actives have a fitted effect of over 65% in size. Also: potency is read from the fitted curve at half-maximal effect. To be noted: Potency: Plasmodium falciparum Dd2 proliferation inhibition. The procedure, abridged:
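SYBR Green I DNA fluorescence read-out, ex 485/em 535 nm. Signals were normalized to 0.29 uM artemisinin and DMSO wells, then corrected using vehicle-only plates flanking each stack. Parasite growth ran 72 h in erythrocytes before lysis.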

A short description of assay [9]: qHTS for differential inhibitors of proliferation of Plasmodium falciparum line W2 (AID 1883).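 Also: parasites grown with compound for 72 h before lysis and staining.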 Also: potency is read from the fitted curve at half-maximal effect. To be noted: Potency: Plasmodium falciparum W2 proliferation inhibition.
Assay [10] is described as follows: qHTS for differential inhibitors of proliferation of Plasmodium falciparum line HB3 (AID 1886).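 Also: parasites grown with compound for 72 h before SYBR Green readout.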 Also: potency is read from the fitted curve at half-maximal effect. To be noted: Potency: Plasmodium falciparum HB3 proliferation inhibition.
The target of assay [11] is Ferritin light chain (Equus caballus) (UniProt P02791). Kind of assay: qHTS Validation Assay for Identification of Novel General Anesthetics (AID 2323). Also: series mostly up to about 77 µM. An outline of the steps: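 Normalized fluorescence response, scaled between free 1-AMA and 1-AMA/apoferritin complex, fitted to a four-parameter Hill equation for concentration-effect values. Binding mix: 10 uM horse-spleen apoferritin, 50% saturated 1-AMA in PBS; read 380/535 nm after 10 min.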

Assay [12] deals with ATP-dependent DNA helicase Q1 (Homo sapiens) (UniProt P46063). Kind of assay: qHTS Validation Assay for Inhibitors of RecQ-Like Dna Helicase 1 (RECQ1) (AID 2353). An outline of the steps:
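50 nM RECQ1T1 preincubated 15 min with compound in Tris pH 8.0 buffer with MgCl2, DTT, Tween-20 and 2.5 ug/ml poly(dI-dC); started with 200 nM TAMRA/BHQ-2 forked duplex and 2 mM ATP. Unwinding read as fluorescence (525/598 nm), two reads 2 h apart.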

Assay [13] in a line: Cytometric Cell-Based qHTS for Inhibitors of the mTORC1 Signaling Pathway in MEF (Tsc2-/-, p53-/-) Cells (AID 2660).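 Also: percent of cells above a phospho-rpS6 to PI ratio cutoff in each well; series mostly up to about 38 µM.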 An outline of the steps: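 Readout: Alexa-488 phospho-rpS6 (Ser235/236) intensity divided by PI intensity, thresholded against 7.5 nM rapamycin wells and reported as % positive cells. PI cell count served as the viability measure. Compound exposure was 24 hrs at 37 degree Celsius.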

Assay [14] can be described thus: High Content Imaging Cell-Based qHTS for Inhibitors of the mTORC1 Signaling Pathway in MEF (Tsc2-/-, p53-/-) Cells (AID 2666). The procedure, abridged: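 Phospho-rpS6 (Ser235/236) immunofluorescence, normalized and scored as % positive cells using rapamycin and DMSO controls, was read in empty-vector Tsc2-/-, p53-/- MEFs after 24 h compound exposure at 37 C; propidium iodide counted cells.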

Assay [15] in a line: High Content Imaging Cell-Based qHTS for Inhibitors of the mTORC1 Signaling Pathway in MEF Cells (AID 2667).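 Also: Tsc2-/- p53-/- MEFs stably re-expressing wild-type Tsc2 exposed 24 h; series mostly up to about 38 µM.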 The procedure, abridged:
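WT MEFs (Tsc2-/-, p53-/- re-expressing Tsc2), in DMEM + 10% FBS, were treated with compound for 24 h at 37 C. Cells were then fixed and stained for phospho-rpS6 Ser235/236 with propidium iodide as cell count. Values are % positive cells, with thresholds set against rapamycin-treated cells.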

Assay [16] concerns the target RecQ-like DNA helicase BLM (Homo sapiens) (UniProt P54132). As to the kind of experiment: qHTS Validation Assay for Inhibitors of Bloom's syndrome helicase (BLM) (AID 2364). The procedure, abridged: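 50 nM BLM preincubated 15 min at room temperature with compound in pH 8.0 Tris buffer containing 2.5 ug/ml poly(dI-dC); started with 200 nM TAMRA/BHQ-2 forked duplex and 2 mM ATP (final). Unwinding read as TAMRA fluorescence increase, two reads 2 h apart.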

Assay [17] in a line: qHTS Assay for Modulators of Human Peripheral Myelin Protein 22 (PMP22) Expression/Activity (AID 1967; active = well fitted curve in the direction sought with a large enough effect in the signal ratio; the % refers to the signal ratio). The procedure, abridged:
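Engineered MSC80 cells, Pmp22-promoter green and EF-alpha red luciferase reporters; 24h compound treatment at 37 °C. Concentration-response fits on green, red and ratio signals, each overlap-corrected, with %Activity normalized to untreated wells.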

DNA repair nuclease/redox regulator APEX1 (Homo sapiens), sequence (P27695 whole entry, looked up): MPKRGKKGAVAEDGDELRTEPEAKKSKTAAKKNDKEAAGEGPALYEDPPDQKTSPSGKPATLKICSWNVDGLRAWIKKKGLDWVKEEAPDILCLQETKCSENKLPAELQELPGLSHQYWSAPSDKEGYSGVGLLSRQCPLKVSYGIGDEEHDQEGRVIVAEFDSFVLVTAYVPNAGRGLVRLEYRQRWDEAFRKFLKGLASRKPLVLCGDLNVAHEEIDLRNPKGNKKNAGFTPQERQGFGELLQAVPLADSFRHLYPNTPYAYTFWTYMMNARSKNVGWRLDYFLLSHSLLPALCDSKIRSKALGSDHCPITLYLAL
Ferritin light chain (Equus caballus), sequence (P02791 2-175 limits assumed): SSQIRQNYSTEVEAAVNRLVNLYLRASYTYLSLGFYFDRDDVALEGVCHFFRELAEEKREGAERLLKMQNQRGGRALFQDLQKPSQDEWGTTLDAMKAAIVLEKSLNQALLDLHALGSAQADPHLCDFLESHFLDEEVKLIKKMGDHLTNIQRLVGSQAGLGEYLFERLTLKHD
ATP-dependent DNA helicase Q1 (Homo sapiens), sequence (P46063 whole entry, looked up): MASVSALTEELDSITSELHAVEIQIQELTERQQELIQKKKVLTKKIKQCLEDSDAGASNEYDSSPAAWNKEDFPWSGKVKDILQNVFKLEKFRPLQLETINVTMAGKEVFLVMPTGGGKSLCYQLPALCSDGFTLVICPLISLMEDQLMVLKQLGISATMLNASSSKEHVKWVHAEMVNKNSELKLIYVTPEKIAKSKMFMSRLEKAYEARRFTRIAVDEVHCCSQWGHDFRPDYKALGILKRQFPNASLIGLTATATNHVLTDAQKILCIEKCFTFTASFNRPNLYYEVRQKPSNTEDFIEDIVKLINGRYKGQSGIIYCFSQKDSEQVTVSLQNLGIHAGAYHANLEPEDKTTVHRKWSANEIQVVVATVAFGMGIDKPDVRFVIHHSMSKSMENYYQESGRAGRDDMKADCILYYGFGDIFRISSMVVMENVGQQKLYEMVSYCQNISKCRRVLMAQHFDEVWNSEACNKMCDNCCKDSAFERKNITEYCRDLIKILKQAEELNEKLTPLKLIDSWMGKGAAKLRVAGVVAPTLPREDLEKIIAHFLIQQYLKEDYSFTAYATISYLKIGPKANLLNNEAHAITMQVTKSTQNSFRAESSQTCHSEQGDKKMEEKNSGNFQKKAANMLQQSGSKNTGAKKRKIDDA
RecQ-like DNA helicase BLM (Homo sapiens), sequence (P54132 whole entry, looked up): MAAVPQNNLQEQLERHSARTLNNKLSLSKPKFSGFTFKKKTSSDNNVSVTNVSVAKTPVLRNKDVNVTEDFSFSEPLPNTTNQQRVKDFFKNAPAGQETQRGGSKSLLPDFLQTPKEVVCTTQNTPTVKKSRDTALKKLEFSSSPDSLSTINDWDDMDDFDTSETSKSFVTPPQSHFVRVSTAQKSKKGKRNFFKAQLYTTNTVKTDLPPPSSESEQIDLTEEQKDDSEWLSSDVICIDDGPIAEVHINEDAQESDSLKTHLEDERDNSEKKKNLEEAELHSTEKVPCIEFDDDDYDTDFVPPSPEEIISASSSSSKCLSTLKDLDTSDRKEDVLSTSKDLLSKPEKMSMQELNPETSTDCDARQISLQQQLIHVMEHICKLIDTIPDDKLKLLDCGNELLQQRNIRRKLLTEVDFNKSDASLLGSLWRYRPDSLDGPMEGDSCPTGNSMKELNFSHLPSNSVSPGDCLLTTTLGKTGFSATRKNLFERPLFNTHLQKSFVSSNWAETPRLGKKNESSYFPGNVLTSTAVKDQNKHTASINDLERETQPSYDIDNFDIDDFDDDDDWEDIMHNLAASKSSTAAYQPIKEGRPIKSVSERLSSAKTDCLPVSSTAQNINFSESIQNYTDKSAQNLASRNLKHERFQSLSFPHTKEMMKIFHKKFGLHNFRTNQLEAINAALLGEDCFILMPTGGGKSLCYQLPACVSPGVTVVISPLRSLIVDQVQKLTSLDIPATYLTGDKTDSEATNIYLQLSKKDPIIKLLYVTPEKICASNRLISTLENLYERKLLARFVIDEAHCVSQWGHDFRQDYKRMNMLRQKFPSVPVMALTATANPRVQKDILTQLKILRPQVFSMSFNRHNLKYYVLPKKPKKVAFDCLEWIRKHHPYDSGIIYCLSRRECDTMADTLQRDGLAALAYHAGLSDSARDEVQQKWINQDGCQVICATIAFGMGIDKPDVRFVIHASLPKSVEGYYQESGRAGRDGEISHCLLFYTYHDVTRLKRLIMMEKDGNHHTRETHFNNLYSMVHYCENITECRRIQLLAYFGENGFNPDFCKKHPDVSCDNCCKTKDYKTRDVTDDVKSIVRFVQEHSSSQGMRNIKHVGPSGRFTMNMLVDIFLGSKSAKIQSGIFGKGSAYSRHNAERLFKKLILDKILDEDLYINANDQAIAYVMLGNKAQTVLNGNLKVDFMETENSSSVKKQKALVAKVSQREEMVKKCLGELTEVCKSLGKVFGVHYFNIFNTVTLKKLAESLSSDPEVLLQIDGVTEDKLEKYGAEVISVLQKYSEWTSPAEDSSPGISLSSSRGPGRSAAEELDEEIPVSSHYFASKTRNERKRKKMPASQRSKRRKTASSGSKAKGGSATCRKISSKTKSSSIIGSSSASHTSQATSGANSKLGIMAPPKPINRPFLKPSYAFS

Consider `CN(C)C(N)=NCCC[C@H](N)C(=O)O`, for which the Potency result in assay [1], in [2], in assay [3], in [4], in assay [5] and in assay [6] was “inactive” each time. The Potency result in assay [7], in assay [8], in assay [9], in assay [10], in [11] and in [12] was “inactive” each time. The Potency result in assay [14] and in assay [15] was “inactive” throughout. Besides, the call in assay [13] was inactive.
Take `Oc1ccc(C2CNCc3sccc32)cc1O` (centres undefined): the Potency result in assay [1], in assay [2], in [3], in assay [12], in assay [14] and in assay [15] was “inactive” in each case. Also, the Potency was 8.91 µM (active) in [4]; 12.6 µM (active) in assay [5]; 11.2 µM (active) in [7]; 8.91 µM (active) in [8]; 11.2 µM (active) in assay [9]; 11.2 µM (active) in assay [10]. Also, the result in [13] was inactive.
Take `CCCn1c(=O)c2[nH]c(-c3ccc(OCC(=O)NCCN)cc3)nc2n(CCC)c1=O`: the Potency result in [1], in assay [2], in assay [3], in assay [11], in [12] and in assay [16] was “inactive” each time. For the same compound, the Potency entry in assay [14] and in assay [15] was “inactive” each time. The Potency in assay [5] was 10 µM (active); in assay [9] it was 12.6 µM (active). In [13], the result was inactive.
Turning to `O=c1[nH]c2cc(Cl)c(Cl)cc2[nH]c1=O`, the Potency result in assay [1], in assay [2], in [3], in assay [8], in assay [11] and in [12] was “inactive” each time. Also, the Potency entry in assay [14] and in assay [15] was “inactive” each time. The values for the Potency in assay [6] and in [9] were 2.51 µM (active) and 3.55 µM (active), respectively. In addition, the result in assay [13] was inactive.
With `c1ccc(-c2ccccn2)nc1`, the Potency entry in [1], in [2], in [3], in assay [5], in assay [6] and in [7] was “inactive” each time. Moreover, the Potency entry in [8], in assay [10], in assay [11], in assay [12], in [14] and in assay [15] was “inactive” throughout. Also, the compound was classed as inactive in [17] and in [13].
For the compound `N#C/C(=C\c1ccc(O)c(O)c1)C(=O)NCc1ccccc1`, the Potency entry in [1], in [2], in assay [3], in assay [12], in [14] and in assay [15] was “inactive” in each case. In addition, the Potency in assay [4] was 12.6 µM (active); in assay [5], 11.2 µM (active); in [6], 10 µM (active); in assay [7] it was 17.8 µM (active); in assay [9], 11.2 µM (active); in assay [10] it was 11.2 µM (active). For the same compound, the compound was classed as inactive in [13].
Regarding `CC1CN(S(=O)(=O)c2cccc3cnccc23)CCN1` (centres undefined), the Potency entry in assay [1], in assay [2], in [3], in [6], in assay [7] and in assay [8] was “inactive” in each case. Also, the Potency entry in assay [10], in [11], in assay [12], in assay [16], in assay [14] and in [15] was “inactive” throughout. For the same compound, the Potency is 11.2 µM (active) in assay [5] and 7.94 µM (active) in assay [9]. Besides, the result in [17] and in [13] was inactive.
Regarding `N[C@@H](CC(=O)O)C(=O)O`, the Potency result in assay [1], in [2], in assay [3], in [4], in assay [5] and in [6] was “inactive” each time. Also, the Potency entry in [7], in assay [8], in [9], in assay [10], in [12] and in assay [14] was “inactive” in each case. For the same compound, the Potency entry in [15] was “inactive”. Besides, the call in [13] was inactive.
`CN1CCc2cc(O)c(O)cc2C(c2ccccc2)C1` (centres undefined): the Potency result in [1], in assay [2], in [3], in [11], in assay [12] and in assay [14] was “inactive” throughout. The Potency in [4] is 11.2 µM (active); in assay [5], 10 µM (active); in [7], 12.6 µM (active); in assay [9] it was 10 µM (active); in assay [10], 12.6 µM (active). In addition, the outcome in assay [13] was inactive.
